Assay results from PubChem BioAssay (NCATS).
Records with an inconclusive call do not appear. Activity calls are given as the source filed them. The call rests on the fitted dose curve; in most records, active means well fitted curve in the direction sought with a large enough effect; inconclusive means small, poorly fitted or top-dose-only effect, or another doubt; inactive means no such curve, though single readings can be large; an effect the other way counts as inactive or inconclusive.

How the values were obtained:
[1] = MCF7 Cancer Cell Toxicity qHTS against the NCATS CANVASS Library (AID 1347369)
Source text: Natural products and their derivatives continue to be wellsprings of nascent therapeutic potential. However, many laboratories have limited resources for biological evaluation, leaving their previously isolated or synthesized compounds largely or completely untested. To address this issue, the Canvass library of natural products was assembled (https://tripod.nih.gov/canvass), in collaboration with academic and industry researchers, for quantitative high-throughput screening (qHTS) across a diverse set of cell-based and biochemical assays. The pure (>85% purity by liquid chromatography/mass spectrometry [LC/MS]) Canvass library of 346 natural products were submitted by 45 academic laboratories and companies around the world. […] The library was formatted into 1536-well plates and evaluated in 50 qHTS (in an 11-pnt concentration series) bioassays with broad scope of disease-relevant mechanisms. The resulting data set from 50 different assays was then systematically analyzed to identify overall trends and specific natural products with interesting biological activities. […] This assay uses ATP (luminescence) content to measure the cytotoxiciy of compounds on MCF7 human breast cancer cell line. […]
Cancer Cell Toxicity qHTS protocol: MCF7 cell line 1. […] Luminescence signal was acquired via the ViewLux plate reader (PerkinElmer) using a clear emission filter, 2 sec exposure, and 1x binning settings.

[2] = qHTS for ATAD5 Antagonist screened against the NCATS CANVASS Library (AID 1347370);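 further: HEK293T cells carrying an ATAD5 luciferase reporter co-treated with 10 µM 5-fluorouridine; nearly all actives have a fitted effect of over 65% in size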
How it was run: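 HEK293T-ATAD5 luc reporter, 2000 cells/well; 5hr attach; cpd + 10 uM 5-FUrd; 16hr 37C, 5% CO2. Readouts: CellTiter-Fluor fluorescence (1hr), then Amplite luciferase luminescence (30min RT).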

[3] = J3T Cancer Cell Toxicity qHTS against the NCATS CANVASS Library (AID 1347371); conditions: J3T dog glioma viability, ATP luminescence, 72 h; at 46.1 µM (top of the series)
How it was run: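 ATP-based cytotoxicity in canine J3T cells: 72 hr exposure at 37C, 11-point titration, CellTiterGlo luminescent detection.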

[4] = biological target: Nuclear receptor subfamily 1 group I member 3 (Homo sapiens) (UniProt Q14994); assay: qHTS for Constitutive Androstane Receptor (CAR) Antagonist screened against the NCATS CANVASS Library (AID 1347372);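 further: cells stimulated with 50 nM CITCO agonist so inhibition reflects antagonism; luciferase from CYP2B6 promoter reporter driven by hCAR in HepG2 cells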
Sequence of Nuclear receptor subfamily 1 group I member 3 (Homo sapiens) (Q14994 whole entry, looked up): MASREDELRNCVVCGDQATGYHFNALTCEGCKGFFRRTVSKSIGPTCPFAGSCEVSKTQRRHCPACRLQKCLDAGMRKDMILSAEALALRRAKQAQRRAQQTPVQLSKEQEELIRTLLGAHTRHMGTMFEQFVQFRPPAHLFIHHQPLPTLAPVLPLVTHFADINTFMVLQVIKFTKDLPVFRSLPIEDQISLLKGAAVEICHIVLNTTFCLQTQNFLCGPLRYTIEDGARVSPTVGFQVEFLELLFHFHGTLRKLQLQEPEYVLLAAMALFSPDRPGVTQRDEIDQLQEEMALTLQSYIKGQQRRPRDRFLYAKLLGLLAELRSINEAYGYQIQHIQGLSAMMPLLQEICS
How it was run: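 Cells were seeded and left 4hr to attach, then received compound at 11 concentrations and 50 nM CITCO. Following 24hr incubation, fluorescence viability and luciferase luminescence were read sequentially.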

[5] = biological target: Nuclear receptor subfamily 1 group I member 3 (Homo sapiens) (UniProt Q14994); assay: qHTS for Constitutive Androstane Receptor (CAR) Agonist screened against the NCATS CANVASS Library (AID 1347373);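 further: every well also contained 1.5 µM PK11195 alongside the test compound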
How it was run: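 In an 11-point concentration series, compounds were incubated 24hr with HepG2 cells carrying hCAR and a CYP2B6-2.2kb reporter, with PK11195 at 1.5uM final. A CellTiter-Fluor viability read preceded the ONE-Glo luminescence read.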

[6] = qHTS for Hypoxia signaling pathway (HIF-1) antagonists against the NCATS CANVASS Library (AID 1347374);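 further: HRE-bla ME-180 cells stimulated with cobalt chloride to stabilize HIF-1alpha; nearly all actives have a fitted effect of over 60% in size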
How it was run: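 Beta-lactamase reporter under HRE control in ME-180 cells; CoCl2 stimulus (60 uM solution as added), compounds 11-pt qHTS, 17 h 37C. CCF4 dye 2 h RT, 460/530 nm emission. CellTiter-Glo viability in same wells.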

[7] = qHTS for Hypoxia signaling pathway (HIF-1) agonists against the NCATS CANVASS Library (AID 1347375)
How it was run: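 An HRE-beta-lactamase ME-180 line is exposed for 17 h to an 11-point compound series, then read by CCF4-AM FRET. Cytotoxicity is measured in parallel in the same wells with CellTiter-Glo, and autofluorescence is checked separately.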

[8] = 10-beta competent E. coli microbial cell viability qHTS against the NCATS CANVASS Library (AID 1347376)
How it was run: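 Overnight 37C exposure of 10-beta E. coli (0.2 OD) to an 11-point concentration series; ATP-based luminescence after 20 min room-temperature reagent incubation; daunomycin as control.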

[9] = qHTS for H2AX Agonists against the NCATS CANVASS Library (AID 1347378)
How it was run: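 Phospho-H2AX (S139) in CHO-K1 lysates measured by HTRF, reported as 665/615 nm emission ratio after 24 hr antibody incubation at room temperature. Cells were first treated with a compound series for 3 hr at 37C (0.76% DMSO final).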

[10] = qHTS for Inflammasome Signaling Inhibitors: IL-1-beta AlphaLISA screen against the NCATS CANVASS Library (AID 1347379); conditions: THP-1 LPS/ATP, IL-1B AlphaLISA secretion, 16 h; at 57.5 µM (top of the series);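 further: human THP-1 cells primed with LPS then triggered with ATP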
How it was run: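 THP-1, 1 hr compound pre-incubation, then LPS 250 ng/mL + ATP 1.25 mM (final); 16 hr total with compound; IL-1B AlphaLISA, ex 680/em 615 nm; 11-point qHTS, up to 57.5 uM final.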

Measured: outcome

NCC(O)c1ccc(O)cc1 (stereo not given)
inactive: all assays above
